Over roughly 1,900 compounds, “excess over highest single agent (ExcessHSA) synergy score, 6x6 matrix” has its median near -83; the lowest 2% begin near -370. For the sample, the lowest values were picked, then their nearest neighbours and some compounds at random.
Tested on: NCI-H446
Assay: excess over highest single agent (ExcessHSA) synergy score, 6x6 matrix; higher = less synergy (more negative = stronger synergy)
Conditions: 72 h; CellTiter-Glo viability

In order of rising “excess over highest single agent” value:
1. CO[C@H]1C[C@@H]2CC[C@@H](C)[C@@](O)(O2)C(=O)C(=O)N2CCCC[C@H]2C(=O)O[C@H]([C@H](C)C[C@@H]2CC[C@@H](O)[C@H](OC)C2)CC(=O)[C@H](C)/C=C(\C)[C@@H](O)[C@@H](OC)C(=O)[C@H](C)C[C@H](C)/C=C/C=C/C=C/1C + Cc1sc2c(c1C)C(c1ccc(Cl)cc1)=N[C@@H](CC(=O)OC(C)(C)C)c1nnc(C)n1-2 [NCGC00250412-19]  -737
2. CO[C@H]1C[C@@H]2CC[C@@H](C)[C@@](O)(O2)C(=O)C(=O)N2CCCC[C@H]2C(=O)O[C@H]([C@H](C)C[C@@H]2CC[C@@H](OCCO)[C@H](OC)C2)CC(=O)[C@H](C)/C=C(\C)[C@@H](O)[C@@H](OC)C(=O)[C@H](C)C[C@H](C)/C=C/C=C/C=C/1C + Cc1sc2c(c1C)C(c1ccc(Cl)cc1)=N[C@@H](CC(=O)OC(C)(C)C)c1nnc(C)n1-2 [NCGC00250412-19]  -598
3. CO[C@H]1C[C@@H]2CC[C@@H](C)[C@@](O)(O2)C(=O)C(=O)N2CCCC[C@H]2C(=O)O[C@H]([C@H](C)C[C@@H]2CC[C@@H](OP(C)(C)=O)[C@H](OC)C2)CC(=O)[C@H](C)/C=C(\C)[C@@H](O)[C@@H](OC)C(=O)[C@H](C)C[C@H](C)/C=C/C=C/C=C/1C + Cc1sc2c(c1C)C(c1ccc(Cl)cc1)=N[C@@H](CC(=O)OC(C)(C)C)c1nnc(C)n1-2 [NCGC00250412-19]  -543
4. CO[C@H]1C[C@@H]2CC[C@@H](C)[C@@](O)(O2)C(=O)C(=O)N2CCCC[C@H]2C(=O)O[C@H]([C@H](C)C[C@@H]2CC[C@@H](OC(=O)C(C)(CO)CO)[C@H](OC)C2)CC(=O)[C@H](C)/C=C(\C)[C@@H](O)[C@@H](OC)C(=O)[C@H](C)C[C@H](C)/C=C/C=C/C=C/1C + Cc1sc2c(c1C)C(c1ccc(Cl)cc1)=N[C@@H](CC(=O)OC(C)(C)C)c1nnc(C)n1-2 [NCGC00250412-19]  -419
5. O=C(O)c1ccc2cc(-c3ccc(O)c(C45CC6CC(CC(C6)C4)C5)c3)ccc2c1 + Cc1sc2c(c1C)C(c1ccc(Cl)cc1)=N[C@@H](CC(=O)OC(C)(C)C)c1nnc(C)n1-2 [NCGC00250412-19]  -225
6. COc1ccc2c(c1)CC[C@H](CN(C)CC(=O)O)[C@@H]2c1ccccc1 + Cc1sc2c(c1C)C(c1ccc(Cl)cc1)=N[C@@H](CC(=O)OC(C)(C)C)c1nnc(C)n1-2 [NCGC00250412-19]  -220
7. CN1CCN(c2ncc(-c3cc(Cl)cc(Cl)c3Cl)c(N)n2)CC1 + Cc1sc2c(c1C)C(c1ccc(Cl)cc1)=N[C@@H](CC(=O)OC(C)(C)C)c1nnc(C)n1-2 [NCGC00250412-19]  -219
8. O=C(c1ccc(Nc2nccc(-c3cc4ccccc4s3)n2)cc1)N1CCC(N2CCCC2)CC1 + Cc1sc2c(c1C)C(c1ccc(Cl)cc1)=N[C@@H](CC(=O)OC(C)(C)C)c1nnc(C)n1-2 [NCGC00250412-19]  -181
9. O=C(OCC#CCSc1nnc(-c2cccc3ccccc23)o1)c1cc2ccccc2s1 + Cc1sc2c(c1C)C(c1ccc(Cl)cc1)=N[C@@H](CC(=O)OC(C)(C)C)c1nnc(C)n1-2 [NCGC00250412-19]  -169
10. CN(C)CCOc1cc(-c2cn[nH]c2)ccc1NC(=O)C1COc2ccccc2O1 (stereo not drawn) + Cc1sc2c(c1C)C(c1ccc(Cl)cc1)=N[C@@H](CC(=O)OC(C)(C)C)c1nnc(C)n1-2 [NCGC00250412-19]  -160
11. CN(C)Cc1c(C(=O)NCCOc2ccc(C(=O)NO)cc2)oc2ccccc12 + Cc1sc2c(c1C)C(c1ccc(Cl)cc1)=N[C@@H](CC(=O)OC(C)(C)C)c1nnc(C)n1-2 [NCGC00250412-19]  -152
12. C=CC[C@@H]1/C=C(\C)C[C@H](C)C[C@H](OC)[C@H]2O[C@@](O)(C(=O)C(=O)N3CCCC[C@H]3C(=O)O[C@H](/C(C)=C/[C@@H]3CC[C@@H](O)[C@H](OC)C3)[C@H](C)[C@@H](O)CC1=O)[C@H](C)C[C@@H]2OC + Cc1sc2c(c1C)C(c1ccc(Cl)cc1)=N[C@@H](CC(=O)OC(C)(C)C)c1nnc(C)n1-2 [NCGC00250412-19]  -143
13. CC1=C(C(=O)Nc2cc3cn[nH]c3cc2F)C(c2ccc(Cl)cc2F)N=C(c2ccnc(Cl)c2)N1 (stereo not drawn) + Cc1sc2c(c1C)C(c1ccc(Cl)cc1)=N[C@@H](CC(=O)OC(C)(C)C)c1nnc(C)n1-2 [NCGC00250412-19]  -142
14. CC[C@@H]1/C=C(\C)C[C@H](C)C[C@H](OC)[C@H]2O[C@@](O)(C(=O)C(=O)N3CCCC[C@H]3C(=O)O[C@H](/C(C)=C/[C@@H]3CC[C@H](Cl)[C@H](OC)C3)[C@H](C)[C@@H](O)CC1=O)[C@H](C)C[C@@H]2OC + Cc1sc2c(c1C)C(c1ccc(Cl)cc1)=N[C@@H](CC(=O)OC(C)(C)C)c1nnc(C)n1-2 [NCGC00250412-19]  -132
15. Cn1c(=O)c(-c2c(Cl)cccc2Cl)cc2cnc(Nc3cccc(C(=O)O)c3)nc21 + Cc1sc2c(c1C)C(c1ccc(Cl)cc1)=N[C@@H](CC(=O)OC(C)(C)C)c1nnc(C)n1-2 [NCGC00250412-19]  -131
16. Cc1cc(=O)c2c(O)c3c(O)cc(=O)c4c3c3c(cc(O)c1c23)C(C)(C)C=4O + Cc1sc2c(c1C)C(c1ccc(Cl)cc1)=N[C@@H](CC(=O)OC(C)(C)C)c1nnc(C)n1-2 [NCGC00250412-19]  -128
17. O=C1CSC(=O)N1C(CCc1ccncc1)COc1ccc(-c2cccc([N+](=O)[O-])c2)cc1 (stereo not drawn) + Cc1sc2c(c1C)C(c1ccc(Cl)cc1)=N[C@@H](CC(=O)OC(C)(C)C)c1nnc(C)n1-2 [NCGC00250412-19]  -96.7
18. CCOC(=O)N1CCN([N+]([O-])=NOc2ccc([N+](=O)[O-])cc2[N+](=O)[O-])CC1 + Cc1sc2c(c1C)C(c1ccc(Cl)cc1)=N[C@@H](CC(=O)OC(C)(C)C)c1nnc(C)n1-2 [NCGC00250412-19]  -84.4
19. O=C(O)CCNc1cc(N2CCc3ccccc3CC2)nc(-c2ccccn2)n1 + Cc1sc2c(c1C)C(c1ccc(Cl)cc1)=N[C@@H](CC(=O)OC(C)(C)C)c1nnc(C)n1-2 [NCGC00250412-19]  -73
20. CC(C)n1cnc2c(NCCCCCCNC(=O)OC(C)(C)C)nc(NCCO)nc21 + Cc1sc2c(c1C)C(c1ccc(Cl)cc1)=N[C@@H](CC(=O)OC(C)(C)C)c1nnc(C)n1-2 [NCGC00250412-19]  -65.3
21. CNC(=O)c1ccc(N2C(=S)N(c3ccc(C#N)c(C(F)(F)F)c3)C(=O)C23CCC3)cc1F + Cc1sc2c(c1C)C(c1ccc(Cl)cc1)=N[C@@H](CC(=O)OC(C)(C)C)c1nnc(C)n1-2 [NCGC00250412-19]  -51.1
22. Oc1ccc([C@@H]2Oc3ccc(O)cc3[C@@H]3CCC[C@@H]32)cc1 + Cc1sc2c(c1C)C(c1ccc(Cl)cc1)=N[C@@H](CC(=O)OC(C)(C)C)c1nnc(C)n1-2 [NCGC00250412-19]  -48.9
23. Cc1cc(OCCCc2c(C(=O)O)n(Cc3cccnc3)c3c(-c4c(COc5ccc(N6CCN([S+](C)(=O)[O-])CC6)cc5)nn(C)c4C)cccc23)cc(C)c1Cl + Cc1sc2c(c1C)C(c1ccc(Cl)cc1)=N[C@@H](CC(=O)OC(C)(C)C)c1nnc(C)n1-2 [NCGC00250412-19]  -31.2
24. CNC(=O)c1ccc(N2C(=S)N(c3cnc(C#N)c(C(F)(F)F)c3)C(=O)C23CCC3)cc1F + Cc1sc2c(c1C)C(c1ccc(Cl)cc1)=N[C@@H](CC(=O)OC(C)(C)C)c1nnc(C)n1-2 [NCGC00250412-19]  -9.84
25. CS[C@H]1SC[C@H]2C(=O)N(C)[C@@H](C(C)C)C(=O)OC[C@@H](NC(=O)c3cnc4ccccc4n3)C(=O)N[C@@H](C)C(=O)N(C)[C@@H]1C(=O)N(C)[C@@H](C(C)C)C(=O)OC[C@@H](NC(=O)c1cnc3ccccc3n1)C(=O)N[C@@H](C)C(=O)N2C + Cc1sc2c(c1C)C(c1ccc(Cl)cc1)=N[C@@H](CC(=O)OC(C)(C)C)c1nnc(C)n1-2 [NCGC00250412-19]  15.3
26. CC(C)(C)OC(=O)CN(Cc1ccc(Cl)cc1)Cc1ccc([N+](=O)[O-])s1 + Cc1sc2c(c1C)C(c1ccc(Cl)cc1)=N[C@@H](CC(=O)OC(C)(C)C)c1nnc(C)n1-2 [NCGC00250412-19]  27
27. Cc1ccc2nc(NC(=O)CSc3nc4c(c(=O)n3-c3ccccc3)SCC4)sc2c1 + Cc1sc2c(c1C)C(c1ccc(Cl)cc1)=N[C@@H](CC(=O)OC(C)(C)C)c1nnc(C)n1-2 [NCGC00250412-19]  84.8
28. N#Cc1cc(NC(=O)Nc2nnc(-c3ccncc3)s2)ccc1-c1cn[nH]c1 + Cc1sc2c(c1C)C(c1ccc(Cl)cc1)=N[C@@H](CC(=O)OC(C)(C)C)c1nnc(C)n1-2 [NCGC00250412-19]  313
